From PubChem
This is one part of a sample in which hits are shown more often than they occur.
ST2 IL33 inh = inhibitors of human ST2 (IL1RL1) binding to IL-33. AlphaLISA ST2-Fc/biotin-IL-33 interaction, 1 h. Q01638. AID 1259354. inhibition, % for hits at 17 µM. 78,000 compounds, 2.3% hits; in the data active means inhibition above about 30%
Target sequence (Q01638 whole entry, looked up): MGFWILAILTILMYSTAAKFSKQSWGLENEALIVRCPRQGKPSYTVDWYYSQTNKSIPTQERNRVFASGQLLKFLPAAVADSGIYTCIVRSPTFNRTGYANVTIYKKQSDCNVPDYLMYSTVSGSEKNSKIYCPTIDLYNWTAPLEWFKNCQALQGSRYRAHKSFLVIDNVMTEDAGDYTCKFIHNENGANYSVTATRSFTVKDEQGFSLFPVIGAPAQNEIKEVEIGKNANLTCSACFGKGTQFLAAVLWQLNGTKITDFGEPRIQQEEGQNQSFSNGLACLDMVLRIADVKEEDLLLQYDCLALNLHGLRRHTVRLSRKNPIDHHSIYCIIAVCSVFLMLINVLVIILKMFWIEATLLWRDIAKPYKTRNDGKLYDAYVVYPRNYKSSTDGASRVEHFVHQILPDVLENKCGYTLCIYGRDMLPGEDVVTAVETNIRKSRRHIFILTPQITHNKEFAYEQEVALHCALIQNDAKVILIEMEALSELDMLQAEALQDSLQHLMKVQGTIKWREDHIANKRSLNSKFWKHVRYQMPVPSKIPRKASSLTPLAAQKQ
Hits are given with their value; . = inactive.

SMILES | ST2 IL33 inh
O=C(OC[C@@]1(O)CO[C@@H](O[C@H]2[C@H](Oc3ccc(O)cc3)O[C@H](CO)[C@@H](O)[C@@H]2O)[C@@H]1O)c1ccc(O)cc1 | .
N#C/C(=C/c1ccc(F)cc1)c1nc(-c2ccccc2)cs1 | 56%
CC(C)COc1ccc2c(c1)c1c3c(nccn32)CCC1 | 38%
Cc1cccc(N2CC(C(=O)Nc3sc4c(c3C#N)CCCC4)CC2=O)c1C (stereo not drawn) | .
O=C1OC(c2cccc([N+](=O)[O-])c2)=N/C1=C\c1ccc(Br)cc1 | .
Cc1cccc(OCc2nnc(SCC(=O)Nc3ccc(C)c(C)c3)o2)c1 | .
CC(=O)N1c2c(cc(Br)cc2S(=O)(=O)CCC(=O)NC2CCCCC2)CC1C (stereo not drawn) | .
O=C1CC(c2ccccc2)CC2=C1C(c1cccnc1)Nc1ccc(C(=O)c3ccccc3)cc1N2 (stereo not drawn) | .
CC(=O)Nc1cccc(-c2ccc3c(c2)CCC3=O)c1 | .
CCOc1ccccc1C1C(C#N)=C(N)Oc2n[nH]c(-c3cc(OC)c(OC)c(OC)c3)c21 (stereo not drawn) | .
Cc1cc(C)c(S(=O)(=O)N=C2C=CC(=O)c3ccccc32)cc1C | 47%
CC(=O)c1cccc(NC(=O)CSc2n[nH]c(C)c2[N+](=O)[O-])c1 | .
c1cc(Nc2cccc3nccnc23)c2nccnc2c1 | 40%
COc1cc(C(=O)Nc2nc(-c3ccc4c(c3)OCO4)cs2)cc(OC)c1OC | .
CCN(CC)c1cc(C)c2cc(NC(=O)Cn3nc(C)c([N+](=O)[O-])c3C)ccc2n1 | .
COc1cccc(NC(=O)c2ccccc2-c2ccccc2C(=O)O)c1 | .
Cc1cccc(C2C3=C(Nc4c2c(=O)n(C)c(=O)n4C)c2ccccc2C3=O)c1 (stereo not drawn) | .
N#CC1=C(N)OC2=C(C(=O)CCC2)C1c1cccc([N+](=O)[O-])c1 (stereo not drawn) | .
CCNc1ncc(-c2nn3c(C(C)C)nnc3s2)cn1 | .
Cc1ccc(Nc2nnc(-c3ccc(C)c(S(=O)(=O)NCCO)c3)c3ccccc23)cc1 | .
O=C(Nc1ccccc1O)c1cc2ccccc2o1 | .
O=c1c2cnn(-c3ccc(Cl)cc3)c2ncn1Cc1cccnc1 | .
Cc1ccc(C(=O)Nc2cccc(OCc3cc(=O)n4cc(Cl)ccc4n3)c2)cc1 | .
CC(C)(C)c1ccc(C(=O)N2CCN=C2SCc2cccnc2)cc1 | .
CC(C)C1(O)C=C2C(=O)CC3C(C)(C(=O)O)CCCC3(C)C2CC1 (stereo not drawn) | 30%
SMILES | ST2 IL33 inh
COc1ccccc1NC(=O)c1ccccc1F | .
Cc1nc2c(ccc3nc(NC(=O)c4cccc(Br)c4)sc32)s1 | .
CCC(=O)N1CCc2cc(Br)cc(S(=O)(=O)NCCN(C)C)c21 | .
CCc1ccccc1NC(=O)CSCc1ccc(Cl)cc1 | .
c1ccc(CCCN2CCC(N3CCCCC3)CC2)cc1 | .
COC(=O)C1=C(C)NC2=C(C(=O)CC(c3ccc(OC)cc3)C2)C1c1ccccc1 (stereo not drawn) | .
Cn1c(=O)cc(SCC(=O)N2CCCCC2)c2ccc(Cl)cc21 | .
COc1ccc2nc(NC(=O)c3ccc(Cl)s3)sc2c1 | .
O=C(c1ccc2nc3ccc(Cl)cc3c(=O)n2c1)N1CCN(c2ccc(Cl)cc2)CC1 | .
COc1ccccc1-n1c(O)c(C=Nc2ccc(C)cc2)c2ccccc2c1=O | 34.0%
N#CSCCCCOc1ccc(I)cc1 | .
Cn1c(=O)c2c(nc(Sc3nc4ccccc4n3CC(=O)N3CCOCC3)n2C)n(C)c1=O | .
Cn1c2c(c(=O)n(C)c1=O)C(c1cccc(F)c1)C1=C(N2)c2ccccc2C1=O (stereo not drawn) | .
CN(C1CCCCC1)S(=O)(=O)c1ccccc1[N+](=O)[O-] | .
CC(C)Nc1ccc(-c2cc(N)nc3[nH]ccc23)nn1 | .
CCCC(=O)Nc1ccc(Nc2nc(C)cc(N(C)C)n2)cc1 | .
CC(C)Cc1nc(CN(C)C(=O)C2CCCN(Cc3ccco3)C2)no1 (stereo not drawn) | .
NN(Cc1ccccc1)c1ccccc1 | 37%
COc1ccc(/C=C2\CCC/C(=C\c3ccc(OC)c(OC)c3)C2=O)cc1OC | 30.0%
CC1=CCC2CC1C(c1ccc(N(C)C)cc1)OC2(C)C (stereo not drawn) | 60%
CCOC(=O)c1c(N)n(-c2ccc(OCC)cc2)c2nc3ccccc3nc12 | .
Cc1ccc(C(=O)N(Cc2ccccc2)Cc2ccccc2)o1 | .
COc1cccc(NC2=C(N3CCOCC3)C(=O)c3ccccc3C2=O)c1 | 71%
Cc1ccc(S(=O)(=O)Cc2noc([C@@H]3C[C@@H](O)CN3Cc3ccc(CO)o3)n2)cc1 | .
CCSc1nc2c(c(=O)n1-c1ccc(F)cc1)SCC2 | .
SMILES | ST2 IL33 inh
CC(CCc1ccccc1)NC(=O)C1CCC(Cn2c(=O)[nH]c3ccsc3c2=O)CC1 (stereo not drawn) | .
Cc1ccn2c(NC(=O)c3cccc(F)c3)c(-c3ccccc3)nc2c1 | .
COc1cccc(CC(=O)NCc2cnn3ccccc23)c1 | 33.0%
Cc1cc(/C=C(\C#N)C(=O)Nc2ccccc2)c(C)n1-c1ccc(F)cc1 | .
O=C(Nc1ccccc1O)c1cc2ccccc2oc1=O | 34%
N#CC1=C(N)SC(N)=C(C#N)C1c1ccc(Cl)cc1Cl | .
COc1ccc(NC(=O)c2cc3cc4ccc(C)cc4nc3s2)cc1OC | .
CCOc1ccc(NC(=O)C2C(C=C(Cl)Cl)C2(C)C)cc1 (stereo not drawn) | .
